Most compounds without a hit are left out; they make up all but 19% or so of the library.
Chronic BCR inh – inhibitors of chronic active B-cell receptor signaling. ABC-DLBCL IkBa-CBG/CBR reporter, luminescence ratio, 4 h. Potency, µM (titrated, usually from 46.1 µM), inactives show at the top dose activity change, negative = inhibition, usual class: inhibitors. 340,000 tested, 0.05% active; active = well fitted inhibition curve with a large enough effect in the signal ratio, with a control signal flat, not every such curve was filed as active; inconclusive = small, poorly fitted or top-dose-only effect, or effect the other way, or a change in a side signal; the % refers to the signal ratio;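 also: potency is read from the fitted curve at half-maximal effect; plate controls were basal doxycycline-induced cells for no effect and cells given 10 µM MG132 for full effect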
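TMD8 ABC-DLBCL cells carrying doxycycline-inducible green luciferase fused to IkappaBalpha plus unfused red luciferase were exposed to compounds (up to 46 uM) for 4 hrs at 37C. Activity came from the overlap-corrected green/red luminescence ratio.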
DT40 TDP1 no CPT – qHTS for Inhibitors of human tyrosyl-DNA phosphodiesterase 1 (TDP1): qHTS in cells in absence of CPT. DT40 Tdp1-/- hTDP1 cells, no CPT, ATP luminescence, 48 h. Potency, µM (series often up to 46.2 µM), inactives show at the highest dose activity change, negative = growth inhibition, usual class: inhibitors. 420,000 tested, 15% active; also: potency is read from the fitted curve at half-maximal effect; % is scaled to controls: 0 for no effect and ±100 for the full control effect; nearly all actives have a fitted effect of over 55% in size
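Growth of hTDP1-complemented DT40 Tdp1-knockout cells is measured by ATP luminescence after at least 48 hr compound exposure at 37 °C, with DMSO substituting for the 20 nM CPT used in the parallel screen.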
IL1B secr inh – blocks inflammasome-driven IL-1 beta release; AID 743279; activity change, % at 57.5 µM; THP-1 LPS/ATP IL-1B secretion, AlphaLISA, 16 h; active compounds read low; 360,000 tested, 4.7% active; in the data active = activity change below about -50%; inconclusive = mostly about -30% to -49%; also: % is scaled to controls: 0 for no effect and ±100 for the full control effect
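Secreted IL-1B measured by AlphaLISA bead assay after 16 h compound exposure of THP-1 cells; compounds (final up to 57.5 uM) added 1 h before LPS (250 ng/mL) and ATP (1.25 mM) stimulation; lower signal means less secretion.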
MCF10A rerep – DNA re-replication induction in MCF 10a cells; Potency, µM (top dose mostly 46.1 µM), without a hit: top-dose activity, positive = re-replication, usual class: activators; 350,000 tested, 2.9% active; MCF 10A DNA re-replication, Hoechst nuclear intensity, 48 h; AID 624296; also: potency is read from the fitted curve at half-maximal effect; % of control where 0% means no effect; nearly all actives have a fitted effect of over 50% in size
DT40 TDP1 CPT – DT40-hTDP1 cell growth loss with CPT; chicken DT40 Tdp1-/-;hTDP1 cells + 20 nM CPT, ATP luminescence, 48 h; Potency, µM (titrated, usually from 46.2 µM), for inactives: top-dose activity change, negative = growth inhibition, actives largely listed as inhibitors; 420,000 tested, 12% active; AID 686979; also: potency is read from the fitted curve at half-maximal effect; % is scaled to controls: 0 for no effect and ±100 for the full control effect; nearly all actives have a fitted effect of over 55% in size
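Cell growth measured by CellTiter-Glo luminescence after a minimum 48 h, 37 C compound exposure with 20 nM CPT in Tdp1-knockout DT40 cells stably expressing hTDP1, seeded 400/well; qHTS titration format.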
SW480 rereplic – DNA re-replication induction in SW480 cells; SW480 DNA re-replication, Hoechst DNA content imaging, 48 h; Potency, µM (titrated, usually from 46.1 µM), inactives show top-dose re-replication activation, usual class: activators; 340,000 tested, 1.8% active; also: potency is read from the fitted curve at half-maximal effect; % of control where 0% means no effect; nearly all actives have a fitted effect of over 55% in size
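Quantitative HTS format with DMSO vehicle controls; 48 hr drug incubation at 37 C, then 40 min Hoechst staining and scanning imager measurement at 405 nm excitation.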
* = called active by the depositor; ? = inconclusive; . = no result given; [ ] = another dose, or the depositor's remark. Unless noted, calls follow the shape of the dose curve; as a rule, active = well fitted curve in the direction sought with a large enough effect; inconclusive = small, poorly fitted or top-dose-only effect, or another doubt; inactive = no such curve, though single readings can be large; an effect the other way counts as inactive or inconclusive.

SMILES	Chronic BCR inh	DT40 TDP1 no CPT	IL1B secr inh	MCF10A rerep	DT40 TDP1 CPT	SW480 rereplic
COc1ccc(Cn2c(C(=O)O)c(CNCc3ccc(C)o3)c3ccc(OC)cc32)cc1	.	-97%	.	.	23µM*	.
Cc1ccc(SCC(=O)OC(C)C(=O)NC2CCCCC2C)c(C)c1 (configuration not stated)	7%	-17%	-5	5%	-9%	3%
COc1cccc(-c2cn3ncsc3n2)c1	.	-11%	.	.	-13%	.
Cc1ccc(-c2nc3ncccc3o2)cc1NC(=O)c1ccc2c(c1)OCO2	.	-13%	-1	1%	2%	-3%
COc1ccc(NC(=O)N(Cc2cccs2)Cc2cc3cc4c(cc3[nH]c2=O)OCO4)cc1	1%	.	.	3%	.	-2%
Clc1cncc(Cl)c1N/N=C/c1ccncc1	?	?	-95*	17%	?	-3%
COc1ccc(Nc2ccc(Nc3ccc(OC)cc3)nn2)cc1	0%	2%	26	10%	-22%	?
O=C(CC1SC(=O)NC1=O)Oc1ccc(/C=N/NC(=O)c2ccccc2O)cc1 (configuration not stated)	?	-11%	7	-2%	-1%	-34%
COc1cc(/C=C2\C(=O)ON=C2c2ccccc2)cc(Br)c1O	3%	10µM*	-29	?	6.5µM*	?
COc1ccc(OC)c(/C=N/NC(=O)c2cccc3ccccc23)c1	.	?	42	?	7%	?
C(=C\c1ccnc2ccccc12)/c1cccnc1	.	13µM*	.	.	?	.
COc1ccccc1-c1cc(C(=O)NCc2ccccc2)c2c(-c3ccc(C)cc3)[nH]nc2n1	?	?	.	.	23µM*	.
C/C(=N\NC(=O)c1c(Cl)c(C)nn1C)c1ccc(NC(=O)c2ccncc2)cc1	?	18µM*	29	3%	?	0%
CCOC(=O)C(C(=O)OCC)C(=O)c1cccc2ccc3ccccc3c12	.	-7%	33	.	-16%	.
Cc1ccc(OCC(=O)Nc2ccncc2)c(C)c1	?	8.2µM*	9	-1%	21µM*	-1%
Cc1cc(-c2ccco2)c(C#N)c2nc3ccccc3n12	7%	18µM*	-12	18µM*	15µM*	9%
CSc1ccc2c(c1)N(CCC1CCCCN1C)c1ccccc1S2 (configuration not stated)	?	16µM*	-20	-41%	15µM*	.
COc1ccc(CNC(=O)c2ccc(-c3nc(CSc4ccc(C)cc4)c(C)o3)cc2)c(OC)c1	.	?	.	.	8.2µM*	.
C=Cc1ccc(Cn2c(C)c(CNCc3ccccc3C)c(C(=O)O)c2C)cc1	.	?	.	.	-16%	.
C1=CCN(Cc2ccccc2)C1	4%	-3%	14	-2%	11%	?
CCC(=O)N(Cc1cc2cc(OC)ccc2[nH]c1=O)c1cc(C)ccc1C	?	-29%	0	2%	?	0%
Cc1c2cnn(CC(=O)O)c(=O)c2c(C)n1Cc1cccc(Cl)c1	.	-1%	.	.	14%	.
Cc1ccc(S(=O)(=O)N2CCN(C(=O)c3c(-c4ccccc4)noc3C)CC2)c(C)c1	-7%	?	31	13%	18µM*	-6%
COC(=O)C(C(=O)OC)c1cc2c(cc1CNS(=O)(=O)c1ccc(C)cc1)OCO2	.	5%	-1	.	-12%	.
c1ccc(Oc2c3ccccc3nc3ccccc23)cc1	?	21µM*	11	18µM*	?	?
SMILES	Chronic BCR inh	DT40 TDP1 no CPT	IL1B secr inh	MCF10A rerep	DT40 TDP1 CPT	SW480 rereplic
O=C(Nc1cc2c(cc1C(=O)c1ccccc1Br)OCCO2)c1cccc(Cl)c1	.	-12%	.	.	-1%	.
CC(=O)N/N=C(/C)c1ccc(NC(=O)c2csc(C)c2C)cc1	?	-16%	-28	10%	-26%	0%
COc1ccc(OC)c(NC(=O)C2(C)CCN2C(=O)C2(c3ccccc3)CCCC2)c1 (configuration not stated)	.	23µM*	2	.	?	.
COc1ccc(-c2cc(C(C)=O)c(C)n2CCC(=O)Nc2ccc(C)c(Cl)c2)cc1	-22%	18µM*	.	.	15µM*	.
CCCNC(=O)c1ccc(N2CCC3(CC2)CC(c2ccccc2)=NO3)c(NC(=O)c2ccccc2)c1	7%	15µM*	-15	-2%	5.8µM*	-4%
Cc1ccc(CN(C)C(=O)c2cccc(S(=O)(=O)N3CCc4ccccc43)c2)cc1	?	21µM*	-22	1%	?	20%
COc1ccc(/C=N/Nc2nc(-c3ccc(C)cc3)c(NC(C)=O)s2)cc1OC	?	-5%	12	5%	12%	-14%
CC(=O)N1CCc2cc(S(=O)(=O)CCC(=O)N3CCc4ccccc4C3)ccc21	1%	-21%	34	5%	?	12%
COc1ccccc1/C=C/c1nc(C#N)c(N2CCCCCC2)o1	.	-27%	.	.	?	.
COc1ccc(NS(=O)(=O)c2cc(NC(=O)C(CC(C)C)NC(N)=O)ccc2N2CCOCC2)cc1 (configuration not stated)	.	11%	0	-11%	8%	-4%
CCc1nc(SC)ncc1C(=O)NCc1cccc(Br)c1	.	1%	.	.	5%	.
Cc1nc(SC2CC(=O)N(c3cc(Cl)cc(Cl)c3)C2=O)nc2c1CCCC2 (configuration not stated)	-1%	?	25	22%	21µM*	0%
Cc1ccc2c(C(=O)N3CCN(c4ccccc4)CC3)cc(-c3cccnc3)nc2c1C	-2%	13µM*	-64*	?	?	5%
COCCn1nnnc1C(c1ccc(OC)cc1)N1CCC(C)CC1 (configuration not stated)	2%	-25%	-4	-3%	?	-2%
C[C@@H](NC(=O)c1[nH]cnc1C(=O)Nc1cccc(Cl)c1)c1ccccc1	12%	?	6	12µM*	?	-7%[9.22 µM]
CCOC(=O)C1=C(C)OC(N)=C(C#N)C1c1cccs1 (configuration not stated)	?	?	-22	2%	-42%	-3%
C=CCN1C(=O)C(=O)N(CC(=O)NCC(=O)Nc2ccc(F)c(F)c2F)C1=O	0%	-15%	6	2%	-2%	-14%
CSc1cccc(NC(=O)c2ccc(CN3CCc4ccccc4C3)cc2)c1	?	-49%	-88*	?	?	?
COC(=O)C[C@@H]1CC[C@@H](NC(=O)Nc2cc(F)ccc2F)[C@@H](CO)O1	.	-5%	-12	.	-17%	.
